The text below walks through data of PubChem BioAssay (NCI).

Common to all, as to experiment: NCI-60 one-dose screen, 48 h (100 = growth as untreated, 0 = no growth, -100 = all killed)
In one assay the test system is HCT-15 colon. The conditions noted are these: 10 µM unless noted.
In a further assay the test system is HT29 colon. The conditions noted are these: 10 µM unless noted.
Another assay has as its system SNB-75 CNS. Conditions: 10 µM unless noted.
For another assay, the system named is SNB-19 CNS. The conditions noted are these: 10 µM unless noted.
The test system of another assay is U251 CNS. Conditions: 10 µM unless noted.
A further assay concerns PC-3 prostate. The conditions noted are these: 10 µM unless noted.
The subject of a further assay is SK-MEL-5 melanoma. The conditions noted are these: 10 µM unless noted.
The test system of another assay is UACC-62 melanoma. Conditions: 10 µM unless noted.
A further assay concerns LOX IMVI melanoma. The conditions noted are these: 10 µM unless noted.
The next assay relates to SK-MEL-28 melanoma. The conditions noted are these: 10 µM unless noted.
The next assay relates to SK-MEL-2 melanoma. Conditions: 10 µM unless noted.
The next assay concerns EKVX NSCLC. Conditions: 10 µM.
The subject of another assay is SN12C renal. The conditions noted are these: 10 µM unless noted.
The next assay relates to UO-31 renal. Conditions: 10 µM unless noted.
A further assay concerns TK-10 renal. The conditions noted are these: 10 µM unless noted.
The next assay deals with CAKI-1 renal. Conditions: 10 µM unless noted.
In a further assay the test system is A498 renal. The conditions noted are these: 10 µM unless noted.
For the next assay, the system named is CCRF-CEM leukemia. Conditions: 10 µM.
A further assay has as its system MOLT-4 leukemia. Conditions: 10 µM unless noted.
In the next assay the test system is ACHN renal. The conditions noted are these: 10 µM unless noted.

This is part of a sample that, as a whole, favours compounds with a hit. Of some 83,000 tested, about 20% had one in any assay.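 The test compound was applied at a single concentration to cells in 96-well plates for 48 hours, and percent growth was recorded.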 A number with no mark means an inactive call. Active and inactive are the calls of the source. The calls were made as follows: active = growth percent below 10; inactive = the rest.

For the compound `Brc1ccc(-c2nc3ccccc3s2)cc1`, the growth in the assay on HCT-15 colon was 91.6%; with HT29 colon it was 107%; in the assay with SNB-75 CNS, 80.6%; in the assay on SNB-19 CNS, 94.9%; in the assay on U251 CNS, 96.1%; in the assay on PC-3 prostate, 83.6%. Besides, the growth in the assay with SK-MEL-5 melanoma was 94.4%; in the assay on UACC-62 melanoma, 89.1%; in the assay with LOX IMVI melanoma, 89.5%; with SK-MEL-28 melanoma, 109%; in the assay with SK-MEL-2 melanoma, 105%; in the assay on EKVX NSCLC it was 75.4%. For the same compound, the growth with SN12C renal was 95%; with UO-31 renal, 59.5%; with TK-10 renal it was 142%; with CAKI-1 renal, 73.4%; in the assay on A498 renal it was 77.2%; in the assay with CCRF-CEM leukemia, 95.5%. In the assay with MOLT-4 leukemia, the growth was 88.1%.
With `COc1ccc(-c2nc(SCC(C)C)nc(Nc3ccc(C)cc3)c2C#N)cc1`, the growth is 84.8% in the assay on HCT-15 colon; 82.9% with HT29 colon; 60.6% with SNB-75 CNS; 78.4% in the assay on SNB-19 CNS; 21.2% with U251 CNS; 86.1% with PC-3 prostate. Moreover, the growth is 86.1% in the assay with SK-MEL-5 melanoma; 102% in the assay on UACC-62 melanoma; 73.9% in the assay with LOX IMVI melanoma; 94.6% with SK-MEL-28 melanoma; 107% in the assay on SK-MEL-2 melanoma; 72.8% in the assay on EKVX NSCLC. In addition, the growth with SN12C renal is 41.3%; in the assay with UO-31 renal, 59.7%; with TK-10 renal, 43.3%; in the assay on ACHN renal, 13.6%; in the assay with CCRF-CEM leukemia, 52.9%; in the assay on MOLT-4 leukemia it was 81.6%.
For `COc1cc(Cn2ccc3c2-c2oncc2CC3)cc(OC)c1`, the growth was 27.2% in the assay on HCT-15 colon; 14.9% in the assay on HT29 colon; -16% (active) in the assay with SNB-75 CNS; 43.7% in the assay on SNB-19 CNS; 42.4% in the assay with U251 CNS; 57.9% in the assay with PC-3 prostate. Besides, the growth is 13.9% with SK-MEL-5 melanoma; 38.3% with UACC-62 melanoma; 40.1% in the assay on LOX IMVI melanoma; 48.9% in the assay on SK-MEL-28 melanoma; 28.8% with SK-MEL-2 melanoma; 53.9% in the assay on EKVX NSCLC. Further, the growth in the assay with SN12C renal is 38%; in the assay on UO-31 renal, 28.8%; in the assay with ACHN renal, 47.2%; in the assay on CAKI-1 renal, 23.3%; in the assay with A498 renal, 32.4%; with CCRF-CEM leukemia, 30.1%. Besides, in the assay with MOLT-4 leukemia, the growth was 38.4%.
With `C=CCNC(=S)NNc1ccc([N+](=O)[O-])cn1`, the growth in the assay with HCT-15 colon was 100%; in the assay with HT29 colon, 90.5%; in the assay on SNB-75 CNS it was 81.8%; in the assay on SNB-19 CNS, 103%; with U251 CNS it was 101%; in the assay with PC-3 prostate it was 100%. The growth in the assay with SK-MEL-5 melanoma is 94.3%; with UACC-62 melanoma, 99.3%; in the assay on LOX IMVI melanoma, 82%; in the assay on SK-MEL-28 melanoma, 106%; with SK-MEL-2 melanoma, 94.4%; in the assay with EKVX NSCLC, 99.9%. The growth with SN12C renal was 100%; with UO-31 renal it was 83.7%; with TK-10 renal, 104%; in the assay with CCRF-CEM leukemia, 71.2%; in the assay on MOLT-4 leukemia, 99.4%.
`NNC(=S)N1N=C(c2cc3ccccc3o2)CC1c1c[nH]c2ccccc12` (stereo not drawn): the growth with HCT-15 colon is 30.4%; in the assay with HT29 colon, 34.1%; in the assay with SNB-75 CNS, 88.4%; in the assay with SNB-19 CNS it was 35.5%; in the assay on U251 CNS it was 36%; in the assay with PC-3 prostate, 29.2%. Further, the growth in the assay with SK-MEL-5 melanoma is 42.1%; with UACC-62 melanoma it was 15.4%; in the assay on LOX IMVI melanoma it was 26%; with SK-MEL-28 melanoma it was 40.2%; in the assay with SK-MEL-2 melanoma, 60.1%; with EKVX NSCLC it was 35.2%. Also, the growth in the assay with SN12C renal is 56.9%; in the assay on UO-31 renal, 24%; with TK-10 renal, 80.1%; with A498 renal, 90.2%; in the assay with CCRF-CEM leukemia, 7.46% (active); in the assay with MOLT-4 leukemia, 10.2%.
As to `COc1ccc2oc(=O)cc(CN3C(=O)S/C(=C\c4ccc(Cl)cc4)C3=O)c2c1`, the growth with HCT-15 colon is 92.3%; with HT29 colon, 103%; with SNB-75 CNS it was 98.7%; with SNB-19 CNS it was 99%; in the assay on U251 CNS, 101%; in the assay on PC-3 prostate, 91.8%. For the same compound, the growth in the assay with SK-MEL-5 melanoma was 101%; in the assay with UACC-62 melanoma it was 83.1%; with LOX IMVI melanoma, 95.2%; with SK-MEL-28 melanoma, 101%; in the assay with SK-MEL-2 melanoma, 106%; in the assay on EKVX NSCLC, 93%. Moreover, the growth in the assay on SN12C renal was 108%; with UO-31 renal, 83.4%; in the assay with ACHN renal, 105%; in the assay on A498 renal it was 106%; in the assay with CCRF-CEM leukemia, 86.5%; in the assay on MOLT-4 leukemia it was 89.2%.
In the case of `COc1ccc2cc(C(C)C(=O)Nc3ccc(S(=O)(=O)Nc4cc(C)on4)cc3)ccc2c1` (stereo not drawn), the growth in the assay on HCT-15 colon is 93.8%; in the assay with HT29 colon, 121%; in the assay with SNB-75 CNS, 99.7%; in the assay on SNB-19 CNS, 117%; in the assay on U251 CNS, 98.9%; in the assay with PC-3 prostate, 104%. The growth in the assay on SK-MEL-5 melanoma was 110%; in the assay with UACC-62 melanoma, 108%; in the assay with LOX IMVI melanoma it was 96.2%; in the assay with SK-MEL-28 melanoma it was 111%; with SK-MEL-2 melanoma it was 117%; in the assay on EKVX NSCLC, 97.5%. Moreover, the growth in the assay with SN12C renal was 116%; in the assay with UO-31 renal, 90%; in the assay on ACHN renal, 97.3%; in the assay with CAKI-1 renal, 86.4%; in the assay with MOLT-4 leukemia, 106%.
Take `CCOC(=O)CCCCCCCCC(=O)OCC`: the growth in the assay with HCT-15 colon is 117%; in the assay with HT29 colon, 109%; in the assay with SNB-75 CNS it was 102%; in the assay on SNB-19 CNS it was 103%; in the assay on U251 CNS it was 97.2%; in the assay with PC-3 prostate it was 101%. In addition, the growth is 107% with SK-MEL-5 melanoma; 102% in the assay with UACC-62 melanoma; 96.9% in the assay on LOX IMVI melanoma; 110% in the assay with SK-MEL-28 melanoma; 112% in the assay on SK-MEL-2 melanoma; 118% with EKVX NSCLC. Further, the growth in the assay on SN12C renal was 102%; with UO-31 renal, 95.7%; in the assay on TK-10 renal, 104%; in the assay with CAKI-1 renal, 105%; in the assay with A498 renal, 93.9%; in the assay with CCRF-CEM leukemia, 107%. In the assay on MOLT-4 leukemia, the growth was 95.2%.
As for `CCCCCCNC(=O)Oc1ccc(/C(=C(/C)Cc2ccc(OC)cc2)c2ccc(OCCN(C)C)cc2)cc1`, the growth in the assay with HCT-15 colon is 1.78% (active); in the assay with HT29 colon, -7.26% (active); in the assay on SNB-75 CNS, 50.5%; in the assay with SNB-19 CNS it was 78.8%; in the assay on U251 CNS, 23.4%; with PC-3 prostate, 56.3%. Moreover, the growth in the assay on SK-MEL-5 melanoma is -49.6% (active); with UACC-62 melanoma, 40.5%; with LOX IMVI melanoma, -15.9% (active); in the assay on SK-MEL-28 melanoma, 68.6%; with SK-MEL-2 melanoma it was 111%; with EKVX NSCLC, 78.1%. The growth was 60.3% with SN12C renal; 38.9% in the assay on UO-31 renal; 64.2% in the assay on ACHN renal; 48.2% with CCRF-CEM leukemia; 30.7% in the assay on MOLT-4 leukemia.
Turning to `CCS(=O)(=O)N[C@@H]1O[C@H](COC(C)=O)C(OC(C)=O)[C@H](OC(C)=O)C1OC(C)=O` (stereo partly drawn), the growth in the assay with HCT-15 colon is 93.8%; in the assay on HT29 colon, 102%; in the assay with SNB-75 CNS, 93.9%; with SNB-19 CNS, 115%; in the assay on U251 CNS, 97.7%; in the assay on PC-3 prostate, 102%. Moreover, the growth is 105% in the assay on SK-MEL-5 melanoma; 110% with UACC-62 melanoma; 92.8% in the assay with LOX IMVI melanoma; 108% with SK-MEL-28 melanoma; 106% in the assay with SK-MEL-2 melanoma; 99.1% with EKVX NSCLC. The growth is 112% with SN12C renal; 94.6% with UO-31 renal; 101% with ACHN renal; 94.8% with CAKI-1 renal; 106% with MOLT-4 leukemia.
On to `NC(=O)CC(NC(=O)COc1ccc(Cl)cc1Cl)C(=O)O` (stereo not drawn), for which the growth with HCT-15 colon is 112%; with HT29 colon it was 107%; in the assay on SNB-75 CNS, 102%; in the assay on SNB-19 CNS it was 103%; with U251 CNS, 101%; in the assay with PC-3 prostate, 94.2%. For the same compound, the growth with SK-MEL-5 melanoma is 98.8%; with UACC-62 melanoma, 98.6%; with LOX IMVI melanoma, 97.1%; in the assay with SK-MEL-28 melanoma, 109%; in the assay with SK-MEL-2 melanoma, 104%; with EKVX NSCLC it was 111%. Further, the growth is 101% with SN12C renal; 95.6% with UO-31 renal; 103% with TK-10 renal; 101% in the assay with CAKI-1 renal; 88% in the assay on A498 renal; 105% in the assay with CCRF-CEM leukemia. Moreover, the growth in the assay on MOLT-4 leukemia is 104%.
